From PubChem BioAssay AID687014 (The Scripps Research Institute Molecular Screening Center, 2013) come the findings set out here.

Among all 370,000 compounds or so, about 6,800 (1.8%) were called active. The sample as a whole holds a higher share of actives than the screen did. Values without a mark were called inactive.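 Rule for the calls: active = activation above a cutoff set at the mean of all screened compounds plus 3 SD (cut at about 10% in these data); inactive = the rest.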

In this assay the test system is Nuclear hormone receptor DAF-12 (Heterodera glycines), GAL4 fusion. As to the kind of experiment: H. glycines DAF-12 receptor agonists, primary screen, cell-based, luminescence, HEK293, GAL4 fusion, UAS-luciferase (AID 687014).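 Note: 0% = DMSO wells and 100% = sodium butyrate wells.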 The conditions noted are these: HEK293 GAL4-hgDAF12 UAS-luciferase reporter, agonist luminescence; at 6.8 µM; active compounds read high; normalized to butyrate control.
Turning to `Cc1cccc(NC(=O)C[C@H]2CC[C@H]3[C@@H](COc4ccc(NC(=O)Nc5ccccc5)cc4C(=O)N3C)O2)c1`, the activation is -1.77%. In the case of `Cc1cc(C)cc(NC(=O)N2CCC(N(C)CCC(C)C)CC2)c1` it was 3.99%; in that of `CC(=O)Nc1ccc(NC(=S)NC(=O)c2ccc([N+](=O)[O-])c(C)c2)cc1`, -2.56%. The result for `c1cncc(CNc2ccnc(-c3ccc4c(c3)OCO4)n2)c1` reads 8.09%; that for `Cc1cnc(NC(=O)Cn2cnc3c2c(=O)n(C)c(=O)n3C)s1`, -0.21%; that for `CC(C)c1cccc(-c2csc(C(O)c3ccccc3)n2)c1` (stereo not drawn), 5.67%. With `COc1ccc(/C=N/NC(=O)Cn2cc(C(F)(F)F)ccc2=O)cc1`, the activation is -5.01%. As for `CCc1c(-c2ccccc2OC)ncn1CCc1ccccc1OC`, the activation was -2.96%.

As to `COc1ccc(CN2C[C@H]3CON(C)[C@H]3C[C@H]2c2ccc(-c3cccc(F)c3)cc2)cc1`, the activation is -1.7%. The result for `CN(CCc1ccccc1)C(=O)Cn1nc(-c2ccccc2)ccc1=O` reads 1.22%. The result for `CC(C)(C)n1nc(C2CC2)c(Br)c1NC(=O)c1ccccc1F` reads -1.55%. The result for `Clc1ccc(-n2c(COc3ccccc3)nnc2SCc2nc3ccccc3[nH]2)cc1` reads 0.78%.

On to `O=C(Nc1ccc2c(c1)CCC2)c1ccc(Br)s1`, for which the activation was 19.2% (active). The result for `CCCc1ccc(OCc2ccc(C(=O)N/N=C/c3cccc([N+](=O)[O-])c3)o2)c(OC)c1` reads 0.57%; that for `C=CCN=C1NC(c2cccc(C(F)(F)F)c2)C(C(=O)OC)=C(C)N1C` (stereo not drawn), 1.38%. In the case of `O=C(NCCCN1CCN(c2ccccc2F)CC1)C1CCC(=O)N1C1CCCCC1` (stereo not drawn) it was 0.6%; in that of `OCC[C@H]1C[C@@H](O)[C@H](O)[C@]2(OCCCc3ccccc32)O1`, -1.3%. In the case of `Cc1c[nH]c2cccc(-c3ccc(Cl)cc3)c12`, the activation was 5.56%. In the case of `CCc1ccc(Oc2coc3cc(O)ccc3c2=O)cc1` it was 2.19%; in that of `COC(=O)c1cc2c(c3c4cc(F)ccc4n(S(=O)(=O)c4ccccc4)c13)C(=O)N(Cc1ccccc1OC)C2`, 0.57%. The result for `O=C(O)c1ccc(N/N=C/c2cn(-c3ccccc3)nc2-c2cccs2)cc1` reads 16.3% (active). In the case of `CCC(=O)Nc1ccc2c(c1)C(=O)N(C)[C@H]1CC[C@H](CC(=O)NCCOC)O[C@@H]1CO2` it was -3.11%.

Take `CN(C)S(=O)(=O)c1cccc(C(=O)N/N=C\c2ccco2)c1`: the activation was 3.58%. In the case of `CCc1ccccc1OCC(=O)Nc1nnc(C2CC2)s1`, the activation was -2.07%. The result for `Cc1ccc(COc2ccc(/C=N/NC(=O)CN3CCCCC3)cc2)cc1` reads 10.7% (active); that for `O=C1[C@@H](c2ccccc2)[C@@H](c2ccccc2)N1c1ccccc1`, -0.47%; that for `COc1ccc(C(=O)NC2CC(C)(C)Cc3c2cnn3-c2ccccc2)c(OC)c1` (stereo not drawn), -4.18%. In the case of `CC1=C(C(=O)NC2CC(C)(C)Cc3c2cnn3-c2ccc(C)cc2)OCCO1` (stereo not drawn) it was -2.28%. The result for `Cc1cc(Br)cn2c(Cc3ccccc3C(F)(F)F)c(-c3ccc(Cl)cc3)nc12` reads 0.95%; that for `COc1ccc(/C=C2/CCCc3ccccc3C2=O)cc1`, 16.7% (active); that for `COc1ccc(NC2=CC(=S)NC(C)(C)C2)cc1`, 1.03%. For `COC(=O)[C@]12C[C@H](CC(=O)NCc3ccccc3)C(=O)N(CCC3=CCCCC3)C1=C[C@H](C(C)(C)C)O[C@@H]2C`, the activation was -0.89%. The result for `C[C@H]1CN([C@@H](C)CO)C(=O)CCCn2nncc2CO[C@@H]1CN(C)C(=O)Nc1ccc(N2CCN(C)CC2)cc1` reads -1.55%. With `O=C(Nc1ccc2ccccc2c1[N+](=O)[O-])c1ccccc1`, the activation was 15.2% (active). The result for `N#Cc1ccc(OCC(=O)Nc2nc(-c3ccccn3)cs2)cc1` reads -6.22%; that for `O=C(COc1cccc(-n2cnnn2)c1)NCCC1=CCCCC1`, -1.74%. In the case of `CC(=O)Nc1ccc(-c2nc3ccccc3o2)cc1` it was 14.1% (active). `CC(C)(C)c1ccc(/C=C/C(=O)NCCCn2ccnc2)cc1`: the activation was 3.86%.

Regarding `O=S(=O)(c1ccc(Br)cc1)c1nc(-c2ccccc2)oc1N1CCOCC1`, the activation was -0.08%. Consider `Cc1cccc(NC(=O)Nc2ccc3c(c2)OCO3)n1`, for which the activation is 14.2% (active).

In the case of `Nc1cccc2c1C(=O)N(Cc1nnc(-c3ccccc3Br)o1)C2=O`, the activation is -2.29%. The result for `COc1ccc(-n2c(COc3ccc(C)cc3)nnc2SCC(=O)Nc2ccc(Oc3ccccc3)cc2)cc1` reads 3.51%.

In the case of `CCSc1ccccc1C(=O)Nc1ccc2c(c1)OCO2`, the activation was 3.85%.

As for `O=C(O)C1C2C=CC(O2)C1C(=O)Nc1ccccn1` (stereo not drawn), the activation is 0.96%. The result for `Nc1ccc2c(c1)C(O)c1ccc(Cl)cc1-2` (stereo not drawn) reads 2.17%; that for `COc1ccc2c(c1)O/C(=C\c1ccccc1O)C2=O`, 13% (active). As to `Cc1c(C(=O)Nc2ccccc2)sc2nc3n(c(=O)c12)CCCCC3`, the activation is 10.5% (active). In the case of `COC(CNC(=O)[C@H](Cc1ccccc1)NC1(C(=O)NC2CCCCC2)CCCCC1)OC` it was 1.76%; in that of `CCCCCN1CCCCC(NC(=O)C(C)CCC)C1=O` (stereo not drawn), 2.68%. In the case of `Cc1csc(NC(=O)Nc2ccccc2[N+](=O)[O-])n1` it was 25.4% (active); in that of `COc1ccccc1CCNC(=O)C1CCN(c2nc(C)cc(C)n2)CC1`, -1.32%. `NC(=O)c1ccccc1N=Cc1ccc2ccccc2c1`: the activation was 14.3% (active).

As for `Cc1ccc(NNC(=O)C2CCC2)cc1C`, the activation was 1.26%. For `Cc1nn(-c2ccccc2)c2[nH]c(C(F)(F)F)cc(=O)c12`, the activation was 0.5%. In the case of `CC1CCN(C(=O)CCNC(=O)c2ccccc2)CC1` it was 2.11%; in that of `COc1ccc(C2CC(c3ccccc3)=NN2C(=O)CSc2nccc(=O)[nH]2)cc1` (stereo not drawn), 1%.

`COC(=O)C1=C(C)N(Cc2cccc(C(F)(F)F)c2)C(=NCc2ccccc2)NC1c1ccccc1C(F)(F)F` (stereo not drawn): the activation is -1.64%. In the case of `COc1ccc(N2CCN(C(=S)Nc3ccc(S(N)(=O)=O)cc3)CC2)cc1` it was -4.74%; in that of `Cc1nc(CNc2ncnc3ccc(-c4ccc5c(c4)OCO5)cc23)cs1`, 1.56%. In the case of `CCCCOCCCNC(=O)C[C@H]1C[C@@]2(C(=O)OC)C(=C[C@H](COCc3ccccc3)O[C@@H]2C)N(Cc2cccc3ccccc23)C1=O` it was 5.41%. The result for `COc1ccc(Cn2cc(CN3[C@@H](CC(C)C)COc4cc(Br)ccc4S3(=O)=O)nn2)cc1` reads 2.35%; that for `CN1C(=O)C(Br)(Br)CC1c1cccnc1` (stereo not drawn), 2.1%; that for `COc1ccc2nc(SCc3ccccc3)nc(C)c2c1`, 16.3% (active). Regarding `CS(=O)(=O)N(CC(=O)N/N=C/c1ccccn1)c1ccc(Oc2ccccc2)cc1`, the activation is 2.64%.

With `CC(C)(C)NS(=O)(=O)c1ccc(NC(=O)C2CCCO2)cc1` (stereo not drawn), the activation is -2.61%. The result for `Cc1csc2nc(COC(=O)c3cccc(N(C)C)c3)cc(=O)n12` reads 1.98%. The result for `O=C1Nc2ccccc2OC1CC(=O)N1CCCCCCC1` (stereo not drawn) reads 3.97%. In the case of `O=C1Oc2ccccc2C(=O)/C1=C/c1ccccc1O` it was -1.59%. For the molecule `COc1cccc(N(C)C(=O)[C@@H](C)[C@@H](O)c2ccc3ccccc3c2)c1`, the activation was -0.12%. In the case of `Oc1cccc2ccc(/C=C/c3ccc(Br)s3)nc12` it was 20.9% (active).

As for `Fc1ccc2nc(Nc3nc4c(s3)CCCC4)sc2c1`, the activation is 12.8% (active). Turning to `Cc1cccc(CN2CCN(C3CN(Cc4cn(Cc5cc(C)cc(C)c5)nn4)S(=O)(=O)C3)CC2)c1` (stereo not drawn), the activation is -3.8%. In the case of `CC(OC(=O)CNC(=O)c1ccco1)C(=O)Nc1ccc(Cl)cn1` (stereo not drawn) it was 1.56%; in that of `O=C(CN1C(=O)C2C3C=CC(C3)C2C1=O)Nc1nc(-c2ccccn2)cs1` (stereo not drawn), 0.17%; in that of `Fc1ccccc1-c1cc2cc3c(cc2cn1)OCO3`, 16.3% (active). In the case of `O=C(O)C1CC=CCC1C(=O)NCCc1ccccc1` (stereo not drawn) it was -1.34%.

On to `CC(=O)Nc1ccc(C(=O)CSc2nc3ccc(C)cc3[nH]2)cc1`, for which the activation is 8.98%.

Consider `C[C@H]1[C@H](NC(=O)c2cccc(N(C)C)c2)CC[C@@]23CCCN2C(=O)CCC[C@@H]13`, for which the activation is 4.78%. As to `O=C(NC(=S)Nc1ccccc1C(=O)O)c1ccc(-c2ccc(Br)cc2)o1`, the activation is -2.39%. With `COc1ccc(C(=O)Nc2nncs2)c(OC)c1`, the activation was 10.4% (active). In the case of `N#Cc1ccc(N2Cc3ccccc3/C2=N/C(=O)Nc2ccc(Cl)cc2)cc1`, the activation was 2%. In the case of `CCc1c(C)nc2cc(C)[nH]n2c1=O` it was -1.41%.

With `Cc1ccc(C)c(-n2nnnc2SCC(=O)c2c(N)n(C)c(=O)n(C)c2=O)c1`, the activation was -2.28%. In the case of `C/C(=N\OC(=O)c1ccccc1)c1c(C)nc2cc(C)ccn12` it was 1.13%; in that of `c1csc(-c2nnc(COc3ncnc4sccc34)o2)c1`, 1.72%. In the case of `COc1ccc(S(=O)(=O)N[C@@H]2C=C[C@@H](CC(=O)N3CCc4ccccc4C3)O[C@@H]2CO)cc1` it was -1.55%; in that of `Oc1ccccc1-c1cc(-c2ccc(Cl)cc2)n[nH]1`, 20.1% (active); in that of `Cc1ccc(CN2CCN(Cc3ccccc3-c3ccco3)CC2CCO)o1` (stereo not drawn), -2.88%.
